Experimental data as given in PubChem BioAssay.
Unmarked numbers belong to inactive results. Active and inactive are the calls of the source. Unless noted, no stated cut-off is given here; in the data, active means inhibition above about 25%; inactive means the rest.

Tests used:
[1] = biological target: Nuclear receptor coactivator 1 (Homo sapiens) (UniProt Q15788); assay: NCOA1 GAL4-fusion reporter inhibition – cell-based, luminescence, quadruplicate, confirmation (AID 588820;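 active means mean inhibition above 46.68%, the untreated control wells mean plus 3 SD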;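 further: 0% = DMSO wells and 100% = gossypol 36 µM treated wells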); details: HEK293 GAL4-SRC1 luciferase reporter, at 3.6 µM, stronger effect = higher value
Nuclear receptor coactivator 1 (Homo sapiens), sequence (Q15788 whole entry, looked up, the tested form may be a part): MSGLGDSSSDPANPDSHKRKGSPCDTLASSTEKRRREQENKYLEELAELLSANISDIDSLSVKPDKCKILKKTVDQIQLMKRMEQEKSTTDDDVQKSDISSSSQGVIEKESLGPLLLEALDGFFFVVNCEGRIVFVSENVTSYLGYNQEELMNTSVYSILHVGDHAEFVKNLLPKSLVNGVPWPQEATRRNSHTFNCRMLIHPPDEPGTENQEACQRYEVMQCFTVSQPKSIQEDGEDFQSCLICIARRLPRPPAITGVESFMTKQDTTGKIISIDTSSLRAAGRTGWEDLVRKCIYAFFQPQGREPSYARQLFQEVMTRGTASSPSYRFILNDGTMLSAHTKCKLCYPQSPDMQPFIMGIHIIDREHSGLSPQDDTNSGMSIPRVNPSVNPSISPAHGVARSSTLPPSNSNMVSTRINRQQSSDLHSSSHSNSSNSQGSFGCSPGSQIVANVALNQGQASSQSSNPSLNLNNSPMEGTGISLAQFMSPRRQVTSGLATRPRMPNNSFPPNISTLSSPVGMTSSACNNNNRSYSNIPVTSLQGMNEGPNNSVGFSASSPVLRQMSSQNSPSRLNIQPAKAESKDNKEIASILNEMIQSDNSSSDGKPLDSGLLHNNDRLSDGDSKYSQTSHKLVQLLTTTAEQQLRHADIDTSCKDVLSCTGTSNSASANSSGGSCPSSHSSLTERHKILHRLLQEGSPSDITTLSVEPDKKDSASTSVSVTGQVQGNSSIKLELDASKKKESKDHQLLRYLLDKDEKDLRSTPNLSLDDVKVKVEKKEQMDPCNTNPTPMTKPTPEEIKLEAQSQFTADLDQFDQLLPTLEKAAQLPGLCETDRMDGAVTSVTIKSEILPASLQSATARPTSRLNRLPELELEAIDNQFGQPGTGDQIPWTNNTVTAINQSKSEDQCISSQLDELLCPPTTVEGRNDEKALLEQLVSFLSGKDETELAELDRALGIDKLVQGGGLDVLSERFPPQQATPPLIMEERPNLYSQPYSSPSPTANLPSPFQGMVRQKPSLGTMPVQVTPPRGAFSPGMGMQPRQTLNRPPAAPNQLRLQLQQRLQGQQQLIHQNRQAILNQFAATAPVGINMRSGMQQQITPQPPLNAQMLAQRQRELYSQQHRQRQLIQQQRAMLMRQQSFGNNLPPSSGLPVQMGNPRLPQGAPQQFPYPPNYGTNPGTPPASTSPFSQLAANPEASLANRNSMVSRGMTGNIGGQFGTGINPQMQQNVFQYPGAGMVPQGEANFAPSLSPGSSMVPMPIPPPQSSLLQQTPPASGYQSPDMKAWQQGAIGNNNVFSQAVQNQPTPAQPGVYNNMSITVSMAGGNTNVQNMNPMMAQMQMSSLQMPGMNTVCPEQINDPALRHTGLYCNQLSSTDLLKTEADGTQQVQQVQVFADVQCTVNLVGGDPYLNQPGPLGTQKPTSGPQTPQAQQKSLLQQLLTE

[2] = repression of VP16-driven luciferase reporter – cell-based, luminescence, high throughput, counter-screen for SRC1 inhibitor project (AID 588824); details: cell-based VP16 transactivation luciferase luminescence; at 3.6 µM; stronger effect = higher value
[3] = StAR promoter reporter inhibitors, counter-screen for LRH-1 inverse agonist project, cell-based, luminescence, high throughput (AID 651611; in the data active means inhibition above about 28%); details: StAR promoter luciferase reporter counterscreen, at 3.6 µM, stronger effect = higher value
[4] = biological target: Nuclear receptor subfamily 5 group A member 2 (Homo sapiens) (UniProt O00482); assay: NR5A2 activity suppression in reporter cells – cell-based, luminescence, confirmation (AID 651613; in the data active means inhibition above about 42%;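 further: HEK293T cells co-transfected with LRH-1 and StAR promoter luciferase reporter; 0% = vehicle wells and 100% = parental cells lacking receptor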); details: cell-based LRH-1 luciferase reporter, inverse agonism; at 3.6 µM; stronger effect = higher value
Nuclear receptor subfamily 5 group A member 2 (Homo sapiens), sequence (O00482 whole entry, looked up): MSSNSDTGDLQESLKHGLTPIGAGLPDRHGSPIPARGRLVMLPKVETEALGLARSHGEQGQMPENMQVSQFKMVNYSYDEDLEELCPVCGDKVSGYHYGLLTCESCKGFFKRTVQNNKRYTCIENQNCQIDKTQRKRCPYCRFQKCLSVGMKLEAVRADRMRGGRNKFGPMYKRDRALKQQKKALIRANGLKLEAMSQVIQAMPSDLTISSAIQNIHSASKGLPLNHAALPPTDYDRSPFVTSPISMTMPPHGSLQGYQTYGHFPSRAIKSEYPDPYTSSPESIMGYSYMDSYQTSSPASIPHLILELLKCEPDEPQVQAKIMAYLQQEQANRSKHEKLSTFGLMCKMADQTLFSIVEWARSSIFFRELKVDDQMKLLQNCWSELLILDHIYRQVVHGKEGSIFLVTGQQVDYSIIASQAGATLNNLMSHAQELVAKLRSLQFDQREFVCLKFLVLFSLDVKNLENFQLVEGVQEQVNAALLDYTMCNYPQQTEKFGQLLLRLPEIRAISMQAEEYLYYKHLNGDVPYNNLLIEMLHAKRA

[5] = biological target: Steroidogenic factor 1 (Homo sapiens) (UniProt Q13285); assay: inverse agonism at SF1 nuclear receptor – cell-based, luminescence, high throughput, counter-screen for LRH-1 inverse agonist project (AID 651614; in the data active means inhibition above about 44%;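 further: cells cotransfected with StAR promoter reporter and SF1 expression vector; 0% = vehicle on cells with receptor and 100% = vehicle on cells lacking receptor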); details: cell-based SF1 luciferase reporter, at 3.6 µM, stronger effect = higher value
Steroidogenic factor 1 (Homo sapiens), sequence (Q13285 whole entry, looked up, the tested form may be a part): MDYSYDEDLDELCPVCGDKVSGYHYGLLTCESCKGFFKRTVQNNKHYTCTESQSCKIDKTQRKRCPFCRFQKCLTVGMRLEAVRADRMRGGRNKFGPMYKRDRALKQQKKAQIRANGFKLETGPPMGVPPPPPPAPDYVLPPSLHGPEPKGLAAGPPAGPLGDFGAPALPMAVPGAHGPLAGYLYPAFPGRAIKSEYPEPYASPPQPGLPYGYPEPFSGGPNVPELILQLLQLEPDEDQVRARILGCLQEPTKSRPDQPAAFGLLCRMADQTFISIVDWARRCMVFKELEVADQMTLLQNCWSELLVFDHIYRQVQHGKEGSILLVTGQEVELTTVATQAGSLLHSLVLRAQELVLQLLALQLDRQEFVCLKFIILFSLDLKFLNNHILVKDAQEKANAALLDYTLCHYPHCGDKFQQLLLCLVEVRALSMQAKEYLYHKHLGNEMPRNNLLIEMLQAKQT

[6] = compounds suppressing VP16-driven luciferase signal – cell-based, luminescence, high throughput, counter-screen for LRH-1 inverse agonist project (AID 651615; in the data active means inhibition above about 33%); details: Gal4-VP16 luciferase reporter cells, at 3.6 µM, stronger effect = higher value

O=C(CSc1nnc(Cn2nnc3ccccc32)o1)N(Cc1ccc(F)cc1)c1ccccc1
inhibition [1]: -0.43%
inhibition [2]: 38.8% (active)
inhibition [3]: 24.2%
inhibition [4]: 63% (active)
inhibition [5]: 56.7% (active)
inhibition [6]: 56.9% (active)

Cc1ccc(S(=O)(=O)/N=C(\CCl)N2CCOCC2)cc1
inhibition [1]: -32.5%
inhibition [2]: -30.7%
inhibition [3]: 23.9%
inhibition [4]: 50.2% (active)
inhibition [5]: 52.1% (active)
inhibition [6]: -22.8%

Cc1cc2[nH]c(=O)c(=O)[nH]c2cc1S(=O)(=O)NC1CCC(C)CC1 (stereo unspecified)
inhibition [1]: -3.97%
inhibition [2]: -2.19%

C/C(=N\NC(=O)Cc1ccc(Cl)cc1)c1ccccn1
inhibition [1]: -28.3%
inhibition [2]: 23.3%

COc1ccc(C(=O)NCCN(C)C)c2nc3ccccc3cc12
inhibition [1]: 20.7%
inhibition [2]: 39.4% (active)
inhibition [3]: 63.9% (active)
inhibition [4]: 77.7% (active)
inhibition [5]: 60% (active)
inhibition [6]: 65.3% (active)

CCN(CC)S(=O)(=O)c1cc(NC(=O)CNc2cccc(S(=O)(=O)N3CCCC3)c2)ccc1C
inhibition [1]: -4.32%
inhibition [2]: 32.8% (active)
inhibition [3]: 21.6%
inhibition [4]: 61.7% (active)
inhibition [5]: 54.9% (active)
inhibition [6]: 49.1% (active)

COc1ccc(NC(=O)C2Cc3c(-c4cccc(C(C)=O)c4)ccnc3O2)cc1OC (stereo unspecified)
inhibition [1]: -17.4%
inhibition [2]: 19.6%
inhibition [3]: 44% (active)
inhibition [4]: 59% (active)
inhibition [5]: 72% (active)
inhibition [6]: 48.8% (active)

CCCCCCCCNc1ncnc2[nH]ncc12
inhibition [1]: -9.61%
inhibition [2]: 19.6%

COc1ccc(OC)c(NC(=O)c2cc(-c3c(C)cc(C)cc3O)n[nH]2)c1
inhibition [1]: 11.1%
inhibition [2]: 6.02%

O=C1c2cccc3cc([N+](=O)[O-])cc(c23)C(=O)N1CCN1CCCC1
inhibition [1]: -86.9%
inhibition [2]: 42.6% (active)
inhibition [3]: 13.3%
inhibition [4]: 91.6% (active)
inhibition [5]: 68.6% (active)
inhibition [6]: 64.2% (active)

COc1cc2c(oc(=O)c3cc(C)cc(OC)c32)c2c(C3OC(C)C(O)C(C)(O)C3O)ccc(O)c12 (stereo unspecified)
inhibition [1]: -62.6%
inhibition [2]: 64.9% (active)
inhibition [3]: 50.6% (active)
inhibition [4]: 93.8% (active)
inhibition [5]: 75.5% (active)
inhibition [6]: 94% (active)

Cc1cc(C)c(CN2CCN(C(=O)Cn3cnc4c(NCc5ccccc5)ncnc43)CC2)c(C)c1
inhibition [1]: -9.2%
inhibition [2]: 43.4% (active)
inhibition [3]: 35% (active)
inhibition [4]: 54.1% (active)
inhibition [5]: 57.5% (active)
inhibition [6]: 57.9% (active)

COc1cccc2c1C(=O)c1c(O)c3c(c(O)c1C2=O)CC(O)(C(C)=O)CC3OC1CC(O)C(O)C(C)O1 (stereo unspecified)
inhibition [1]: -3.87%
inhibition [2]: 16.4%
inhibition [3]: 29.2% (active)
inhibition [4]: 50.7% (active)
inhibition [5]: 17.4%
inhibition [6]: 16.1%

Cc1sc2ncnc(NCC3COc4ccccc4O3)c2c1C (stereo unspecified)
inhibition [1]: -48.1%
inhibition [2]: 26.2% (active)
inhibition [3]: 18%
inhibition [4]: 62% (active)
inhibition [5]: 46.1% (active)
inhibition [6]: 57.4% (active)

NS(=O)(=O)c1ccc(N=Nc2c(O)[nH]c3ccc(Br)cc23)cc1
inhibition [1]: 8.56%
inhibition [2]: 5.38%
inhibition [3]: 38.4% (active)
inhibition [4]: 23.4%
inhibition [5]: 30.4%
inhibition [6]: 8.51%

COc1ccccc1NS(=O)(=O)c1cccc(C(=O)NC2CCN(Cc3ccccc3)CC2)c1
inhibition [1]: -19.5%
inhibition [2]: 26.4% (active)
inhibition [3]: 26.2%
inhibition [4]: 60.4% (active)
inhibition [5]: 65.3% (active)
inhibition [6]: 48.3% (active)

CCN(CC)C1=CC(=[N+]2CCCC2)CC(C)(C)C1
inhibition [1]: -5.15%
inhibition [2]: 22.7%
inhibition [3]: 17.4%
inhibition [4]: 61.9% (active)
inhibition [5]: 57.5% (active)
inhibition [6]: 45.8% (active)

COc1ccc(CNC(=O)c2cccc3c(-c4cccnc4)coc23)cc1OC
inhibition [1]: -25.2%
inhibition [2]: 43.8% (active)
inhibition [3]: 48.5% (active)
inhibition [4]: 59.9% (active)
inhibition [5]: 66.4% (active)
inhibition [6]: 67.4% (active)

CN(C)c1ccc(Sc2ccc3nc(N)nc(N)c3c2)cc1
inhibition [1]: 14.5%
inhibition [2]: 27.5% (active)
inhibition [3]: 60.9% (active)
inhibition [4]: 107% (active)
inhibition [5]: 61.6% (active)
inhibition [6]: 80.2% (active)

CC1(c2ccc3ccccc3c2)NC(=O)N(CC(=O)N2CCN(Cc3ccccc3)CC2)C1=O (stereo unspecified)
inhibition [1]: -20.6%
inhibition [2]: 37.1% (active)
inhibition [3]: 12.2%
inhibition [4]: 55.8% (active)
inhibition [5]: 58% (active)
inhibition [6]: 48.8% (active)

CN1CCN(c2ccc(CNS(=O)(=O)Cc3cccc(C(F)(F)F)c3)cc2)CC1
inhibition [1]: -13.6%
inhibition [2]: 26.4% (active)
inhibition [3]: 15.4%
inhibition [4]: 69.8% (active)
inhibition [5]: 68.1% (active)
inhibition [6]: 40.1% (active)

Cc1c(C(C)C)c(=O)n(-c2ccc(S(=O)(=O)NCc3ccccc3)cc2)n1C
inhibition [1]: -18.5%
inhibition [2]: 30.9% (active)
inhibition [3]: 16.5%
inhibition [4]: 54.3% (active)
inhibition [5]: 55.1% (active)
inhibition [6]: 44.1% (active)
